Methyltransferases: Primary Screen for Target Class Profiling of Small Molecule Inhibitors of Methyltransferases. purified enzyme, MTase-Glo SAH luminescence; active compounds read low. calls only at 40 µM. 3.9% of 25,000 active; call rule not given here
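Each enzyme was reacted with SAM and its substrate, with compounds tested once at 40 uM; SAH formed was read by MTase-Glo luminescence.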
MTase-Glo counter: detection enzyme interference, methyltransferase counter-screen; shares compounds with Methyltransferases; MTase-Glo coupled enzymes, SAH conversion luminescence, no MTase; Potency, µM (top dose mostly 57.3 µM), inactives show at the highest dose activity change, negative = inhibition, usual class: inhibitors; 6% of 180 active; AID 1745851; active = well fitted inhibition curve with a large enough effect; also: potency is read from the fitted curve at half-maximal effect
Active calls of the source: *; ! = not active in a repeat; [ ] = another dose, or the depositor's remark. This is one part of a sample in which hits are shown more often than they occur. % is scaled to controls: 0 for no effect and ±100 for the full control effect.

Screening CN(CCCN1C(=O)c2ccc(-c3ccco3)n2CC1(C)C(=O)NC1CCCCC1)C1CCCCC1 (configuration not stated) returned Methyltransferases inactive.
COC1CCCC/C(C)=C/C2C=C(C)C(C)C3C(CC(C)C)NC(=O)C23C(=O)C1 (configuration not stated) was read as Methyltransferases inactive.
CCN(CC)Cc1cnc2c(C(=O)N3CCCN4CCC[C@H]4C3)cnn2c1 was read as Methyltransferases active and MTase-Glo counter 2%.
For CC1(C(=O)NC2CCCCC2)Cn2c(cc3occc32)C(=O)N1CCN1CCOCC1 (configuration not stated) the results were Methyltransferases inactive.
For COCCNC(=O)C1(C)Cn2nc(-c3ccccc3)cc2C(=O)N1Cc1ccc(C)cc1 (configuration not stated) the results were Methyltransferases inactive.
For O=C(N[C@H](C1CCNCC1)C1CC(O)C1)c1ccc2nccnc2c1 (some centres not stated) the results were Methyltransferases active and MTase-Glo counter 3%.
Screening CC1=NOC(C(=O)N2CCCn3nc(C(=O)NCCN(C)C)cc3C2)C1 (configuration not stated) returned Methyltransferases inactive.
`CCOC(=O)C(C)Oc1ccc2c(-c3ccccc3)cc(=O)oc2c1` (configuration not stated) gave Methyltransferases inactive.
CN(CCCN1C(=O)c2cc3occc3n2CC1(C)C(=O)NC1CCCCCC1)Cc1ccccc1 (configuration not stated) was read as Methyltransferases inactive.
`Cc1ccc2c(c1)c1c3n2CCN(CC(O)CN2CCN(C(=O)c4ccco4)CC2)C3CCC1` (configuration not stated) gave Methyltransferases inactive.
For CCN(CC)CCCC(C)Nc1c2ccc(Cl)cc2nc2ccc(OC)cc12 (configuration not stated) the results were Methyltransferases active!.
`Cc1[nH]cnc1C1CCN(c2nc3cccc4c3n2CCC4=O)CC1` gave Methyltransferases active.
COc1ccc(C(=O)Nc2ccc3c(c2)C(=O)N(C)C2=NCCN23)cc1OC was read as Methyltransferases inactive.
`CC(C)CCn1c(=O)c2ccccc2n2c(=O)n(Cc3ccc(F)cc3Cl)nc12` gave Methyltransferases inactive.
Screening O=C(NCC(F)(F)F)c1cn2cc(-c3ccc(C(F)(F)F)cc3)sc2n1 returned Methyltransferases inactive.
Screening CCc1ccc(-c2cc3n(n2)CC(C)(C(=O)NC2CCCCC2)N(CCN(CC)CC)C3=O)cc1 (configuration not stated) returned Methyltransferases inactive.
Screening CCCCN(CC)CCN1C(=O)c2cc3occc3n2CC1(C)C(=O)NC1CCCCCCC1 (configuration not stated) returned Methyltransferases inactive.
`O=C(O)CCc1nccc2c1[nH]c1ccccc12` gave Methyltransferases inactive.
O=C(NCc1ccccn1)C1CCN(c2cc(C3CC(O)C3)ncn2)CC1 (configuration not stated) was read as Methyltransferases inactive.
CCc1cc(=O)n(CC(=O)Nc2ccccc2OC)c(N2CCOCC2)n1 was read as Methyltransferases inactive.
Screening COc1cccc(N2CCN(C(=O)CCC[C@@H]3[C@H]4CCCN5CCC[C@@H](CN3C)[C@@H]45)CC2)c1 returned Methyltransferases inactive.
Screening COCc1cc(NCCCNc2cccnc2)ncn1 returned Methyltransferases active and MTase-Glo counter -7%.
For Cc1ccc(CN2CCN(Cc3ccc(=O)n(C)c3)CC2)cc1 the results were Methyltransferases inactive.
For N#C/C(=C\c1ccc(O)c(O)c1)C(=O)Nc1ccccc1 the results were Methyltransferases inactive.
`COc1ccccc1-c1ccc(C(=O)N2CCC(C(=O)Nc3ccccc3Cl)CC2)cc1` gave Methyltransferases inactive.
For CC1(C(=O)NC2CCCCC2)Cn2c(ccc2-c2ccco2)C(=O)N1Cc1cccs1 (configuration not stated) the results were Methyltransferases inactive.
Screening CCCSCCCN1C(=O)c2cc3ccccc3n2CC1(C)C(=O)NC1CCCCCC1 (configuration not stated) returned Methyltransferases inactive.
O=C(c1ccc(C(F)(F)F)cc1)N1CCCC(C(=O)N2CCC(c3nc4ccncc4[nH]3)CC2)C1 (configuration not stated) was read as Methyltransferases active and MTase-Glo counter 2%.
For CC(C)c1nccn1CCCNC(=O)c1ccc(-c2cccc(F)c2)nc1 the results were Methyltransferases active and MTase-Glo counter 2%.
Screening O=C(NCc1ccccc1)c1ccc2c(=O)nc3c(-c4ccccc4)n[nH]n3c2c1 returned Methyltransferases inactive.
`O=C1c2ccccc2C(=O)c2cc(S(=O)(=O)NC3CCCCC3)ccc21` gave Methyltransferases inactive.

Source: PubChem BioAssay (National Center for Advancing Translational Sciences (NCATS))
